Results: PubChem BioAssay (EPA / NIEHS)
Active and inactive are the calls of the source. How the source made its calls: active means hit-call score of the fitted dose curve at least 0.9, where 1 is the maximum; inactive means score below 0.9.

Assay: CEETOX_H295R_PROG: CeeTox H295R High-throughput Steroidogenesis Assay for Progesterone (PROG) (AID 2283442);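 on AC50: human H295R adrenal cells primed with 10 µM forskolin before dosing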
Conditions: actives raise or lower the signal
Procedure: CEETOX_H295R is a cell-based, multiplexed-readout assay that uses H295R, a human adrenal gland cell line, with measurements taken at 48 hours after chemical dosing in a 96-well plate.CEETOX_H295R_PROG is one of 23 assay component(s) measured or calculated from the CEETOX_H295R assay. It is designed to make measurements of hormone induction, a form of inducible reporter, as detected with absorbance signals by HPLC-MS-MS technology.Data from the assay component CEETOX_H295R_PROG was analyzed into 1 assay endpoint. This assay endpoint, CEETOX_H295R_PROG, was analyzed with bidirectional fitting relative to DMSO as the negative control and baseline of activity. Using a type of inducible reporter, gain or loss-of-signal activity using HPLC-MS-MS was used to understand synthesis of Progesterone in H295R cell line at 48hr of chemical exposure. To generalize the intended target to other relatable targets, this assay endpoint is annotated to the steroid hormone intended target family, where the subfamily is progestagens.
Cell culture and media preparation procedures were conducted in accordance with OECD Test No. 456 guidelines, with minor modifications. H295R cells (ATCC CRL-2128) were expanded for 5 passages and frozen in batches in liquid nitrogen. Prior to the steroidogenesis assay, H295R cells were thawed and passed at least 4 times. The maximum passage was 10. Cells were maintained in a 1:1 mixture of DMEM/F12 supplemented with 5ml/L ITS+ Premix (BD Bioscience) and 12.5 ml/L Nu-Serum (BD Bioscience). After seeding cells into 96-well plates at 50-60% confluency, cells were allowed to adhere overnight. Prior to chemical testing, culture medium was replaced with 175 uL medium containing 10 uM forskolin to stimulate steroidogenesis for 48 hours. Following prestimulation, forskolin medium was replaced with medium containing test chemical solubilized in DMSO (ensuring a final concentration of 0.1% DMSO). Test chemicals were incubated for 48 hours, then the medium was removed and split into 2 vials containing approximately 75uL each, and stored at -80 C prior to hormone analysis. For steroid quantification, media samples were shipped to OpAns, LLC (Durham, NC) on dry ice, and samples were thawed to room temperature prior to liquid-liquid extraction. Steroid hormones were extracted from media samples using methyl tertbutyl ether (MTBE). An extra derivatization with dansyl chloride was included for estrogen (estrone and estradiol) detection only. Steroid hormones were separated by HPLC, eluted using a reverse phase C18 gradient with electrospray positive ionization, followed by quantification by tandem mass spectrometry (MS/MS). Data were acquired on a MassHunter Workstation Acquisition version B03.01 (Agilent Technologies, Inc.) and processed using MassHunter Quantitative Analysis for QQQ. Accuracy was determined for each hormone analyte from 3 standards to determine upper and lower limits of quantification (ULOQ and LLOQ, respectively) using a 7-point standard curve. Precision and accuracy of the extraction and quantification methods were calculated as the percent relative standard deviation (%RSD) of the spiked standards and percent spiked standard recovered, respectively. The goal was to achieve 100% accuracy (i.e., recover all spiked-in standard at quantification with minimal loss during run time) and good precision (i.e., have %RSD <15% to ensure reproducibility). Test medium was removed following chemical exposure, and cell viability was evaluated in the same wells by MTT. MTT procedures were as follows: after removal of test medium, 500 uL of 0.5 mg/ml of 3-[4,5-dimethylthiazol-2-y]2,5-diphenyltetrazoliumbromide solution was added to the cells. Following a 4-hour incubation at 37 C and 5% CO2 to allow formazan-crystal formation, the MTT solution was removed and blue formazan salt crystals were solubilized using 500uL anhydrous isopropanol with shaking for 20 minutes. Absorbance was read at 570 and 650nm using a Packard Fusion microplate reader. […]

Compound	AC50	outcome
O=C(O)C[C@H](O)C[C@H](O)/C=C/c1c(C2CC2)nc2ccccc2c1-c1ccc(F)cc1	0.0233 µM (active)	–
NC(=O)Nc1ccc(Cl)cc1	–	inactive
Nc1cc([N+](=O)[O-])ccc1Cl	–	inactive
CC1COc2ccccc2N1C(=O)C(Cl)Cl (configuration not stated)	–	inactive
C#C[C@]1(O)CC[C@H]2[C@@H]3CCC4=Cc5oncc5C[C@]4(C)[C@H]3CC[C@@]21C	0.225 µM (active)	–
C=CC(C)(C)O	–	inactive
C=CCOc1nc(OCC=C)nc(OCC=C)n1	50 µM (active)	–
CSc1nc(NC2CC2)nc(NC(C)(C)C)n1	–	inactive
CC(C)c1cccc(O)c1	–	inactive
Nc1ccc(F)c([N+](=O)[O-])c1	50 µM (active)	–
O=c1cc(-c2ccccc2)oc2cc(O)cc(O)c12	16.1 µM (active)	–
COc1cc2ncnc(Nc3cccc(Cl)c3)c2cc1OC	–	inactive
O=C(O)c1ccc([N+](=O)[O-])cc1	–	inactive
CC1(C)[C@H](C(=O)OCc2cccc(Oc3ccccc3)c2)[C@@H]1C=C(Cl)Cl	–	inactive
Cc1cccc(C)c1C	–	inactive
c1ccc(CCCc2ccccn2)cc1	50 µM (active)	–
Cc1ccc2n[nH]nc2c1	–	inactive
